Experimental data taken from PubChem BioAssay (NCATS).
“And” between values parts separate entries of the source, which are not always exact repeats. Identical values can stand only once. Inconclusive results are not listed. The source made the active and inactive calls. Unless noted, calls come from the whole dose curve; as a rule, active = well fitted curve in the direction sought with a large enough effect; inconclusive = small, poorly fitted or top-dose-only effect, or another doubt; inactive = no such curve, though single readings can be large; an effect the other way counts as inactive or inconclusive.

How the values were obtained:
[1] = Cell Viability - N2a (AID 540); details: N2a mouse neuroblastoma cell viability; activity change, negative = cytotoxicity: at 92.2 µM (top of the series);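 note: cells exposed to compound for 40 h at 37 °C; nearly all actives have a fitted effect of over 45% in size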; note: potency is the fitted concentration of half-maximal effect;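 for activity change, negative = cytotoxicity: plate controls were DMSO alone for no effect and tamoxifen control for full effect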
Outline: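 First, 1500 N2a cells per well incubate 5 hr at 37 °C; next, compounds are added and incubated 40 hr at 37 °C; finally CellTiter-Glo is added and luminescence read after 20 min, with AC50 derived by Hill modeling.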

[2] = Cell Viability - NIH 3T3 (AID 541); details: NIH 3T3 cell viability, qHTS; activity change, negative = cytotoxicity: at 92.2 µM (top of the series);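 note: cells exposed to compound for 40 hours; nearly all actives have a fitted effect of over 25% in size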; note: potency is the fitted concentration of half-maximal effect;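 for activity change, negative = cytotoxicity: plate controls were DMSO alone for no effect and tamoxifen positive control for full effect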
Outline: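 AC50 values reflect concentration-dependent loss of intracellular ATP in NIH 3T3 cells after 40 hr treatment in complete culture medium, quantified by luciferase-based luminescence.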

[3] = Cell Viability - HUV-EC-C (AID 542); details: HUV-EC-C endothelial cell viability, qHTS; series mostly up to 92.2 µM;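 note: cells exposed to compound for 40 hours; nearly all actives have a fitted effect of over 35% in size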; note: potency is the fitted concentration of half-maximal effect; for activity change, negative = cytotoxicity: % is set by controls: 0 for no effect and ±100 for the full control effect
Outline: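 Decrease in cellular ATP, quantified by luciferase luminescence, reflects toxicity in normal human vascular endothelial HUV-EC-C cells given compound for 40 hr in complete culture medium. Values are AC50s from concentration-response curves.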

[4] = Cell Viability - H-4-II-E (AID 543); details: H-4-II-E rat hepatoma viability; series mostly up to 92.2 µM;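 note: cells exposed to compound for 40 hours; nearly all actives have a fitted effect of over 35% in size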; note: potency is the fitted concentration of half-maximal effect
Outline: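 Here, cytotoxicity is measured in the rat hepatoma line H-4-II-E as loss of intracellular ATP after 40 hr compound treatment, detected by luciferase luminescence.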

[5] = Cell Viability - SH-SY5Y (AID 544); details: SH-SY5Y neuroblastoma cell viability; viability change, negative = cytotoxic: at 92.2 µM (top of the series);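 note: cells exposed to compound for 40 hours; nearly all actives have a fitted effect of over 55% in size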; note: potency is the fitted concentration of half-maximal effect
Outline: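 Cytotoxicity is scored as a concentration-dependent fall in intracellular ATP in human SH-SY5Y cells treated 40 hr in complete culture medium. Potency is expressed as AC50 from a Hill equation fit.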

[6] = Cell Viability - Mesenchymal (AID 546); details: mesenchymal cells viability, qHTS; activity change, negative = cytotoxicity: at 91.7 µM (top of the series);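 note: cells exposed to compound for 40 hours before reading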
Outline: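 Human kidney mesenchymal cells from normal renal glomeruli, 1000 cells/well, rested 5 hr at 37 °C, then treated 40 hr at 37 °C in complete medium. Cellular ATP read by CellTiter-Glo luminescence; AC50 from Hill-equation fits.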

[7] = Cellular Toxicity (caspase-3) HepG2 (AID 654); details: HepG2 caspase-3 activation, luminescence; series mostly up to 92.2 µM;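 note: cells exposed to compound for 16 hours before reading; 0% = DMSO alone and 100% = caspase signal from 100 µM tamoxifen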
Outline: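 qHTS, HepG2, 1500 cells/well, complete medium; cpd 16 h 37 °C; Caspase-Glo 3/7, 20 min RT; lum. Norm: DMSO vs 100 uM tamoxifen; AC50 Hill fit.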

[8] = Cellular Toxicity (caspase-3) Jurkat (AID 655); details: Jurkat caspase-3 activation, luminescence; series mostly up to 92.2 µM;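 note: cells exposed to compound for 16 h at 37 °C before reading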; note: potency is the fitted concentration of half-maximal effect
Outline: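 Jurkat cells (5000/well) in complete medium were treated with compounds for 16 hr at 37 °C, then Caspase-Glo 3/7 luminescence was read after 20 min at room temperature. Data normalized to DMSO (basal) and 100 uM tamoxifen (100%); AC50 from Hill fit.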

[9] = Cellular Toxicity (caspase-3) HUV-EC-C (AID 656); details: HUV-EC-C cells, caspase-3 activation (apoptosis), vehicle = 0, 100 µM tamoxifen = 100%; series mostly up to 92.2 µM
Outline: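 HUV-EC-C endothelial cells, 1000/well, were pre-incubated 5 hr at 37°C, then exposed to compounds for 16 hr at 37°C. Caspase-Glo 3/7 luminescence was read after 20 min at room temperature. AC50 came from Hill fits, normalized to DMSO and 100 uM tamoxifen.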

[10] = Cellular Toxicity (caspase-3) BJ (AID 658); details: BJ fibroblasts, luminescence, normalized: DMSO 0%, staurosporine 100%; series mostly up to 91.7 µM
Outline: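 BJ human foreskin fibroblasts, 1000 cells/well, treated 16 hours at 37 °C in complete medium; caspase 3/7 activity by Caspase-Glo luminescence after 1 hr at room temperature. Normalized to DMSO and 10 uM staurosporine; AC50 from Hill fits.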

[11] = Cellular Toxicity (caspase-3) MRC-5 (AID 659); details: MRC-5 cells, luminescence; Potency: caspase-3 activation; series mostly up to 91.7 µM
Outline: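 MRC-5 human normal lung fibroblasts, 1500 cells/well, treated 16 h at 37 °C in complete medium. Caspase 3/7 measured by Caspase-Glo luminescence after 1 h at room temperature. Normalized to DMSO and 10 uM staurosporine; AC50 from Hill fit.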

[12] = Cellular Toxicity (caspase-3) Mesangial (AID 660); details: mesangial cells, normalized: DMSO 0%, 100 µM tamoxifen 100%; series mostly up to 91.7 µM;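 note: combined caspase 3 and 7 activity read by Caspase-Glo luminescence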
Outline: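 Concentration-response qHTS: compound-induced rise in caspase 3/7 luminescence in human mesangial cells after 16 h, normalized to DMSO and 100 uM tamoxifen controls.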

[13] = Cellular Toxicity (caspase-3) SK-N-SH (AID 661); details: SK-N-SH caspase-3 activation, qHTS; series mostly up to 91.7 µM; note: potency is the fitted concentration of half-maximal effect
Outline: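 Caspase 3/7 activation is measured as a luminescence increase from aminoluciferin released by substrate cleavage in SK-N-SH cells after 16 hr compound treatment; values are AC50 from concentration-response curves.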

[14] = Cellular Toxicity (caspase-3) H-4-II-E (AID 663); details: H-4-II-E rat hepatoma; Potency: caspase-3 activation; series mostly up to 92.2 µM; note: potency is the fitted concentration of half-maximal effect;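 for caspase-3 activation: cells exposed to compound for 16 hr before readout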
Outline: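 Rat hepatoma H-4-II-E cells (1500/well) plated 5 hr, then exposed to compound titrations for 16 hr at 37 °C. Caspase-Glo 3/7 luminescence read after 20 min at RT; data normalized to DMSO and 100 uM tamoxifen, AC50 from Hill fits.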

[15] = target: Glucocorticoid receptor (Homo sapiens) (UniProt P04150); assay: GR-GFP Redistribution (AID 450;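 active = compounds whose dose series gives a full or clear partial fitted curve of increased nuclear translocation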; note: potency is the fitted concentration of half-maximal effect); details: U2OS GR-GFP nuclear translocation, laser cytometry, 2 h
[16] = target: Glucocorticoid receptor (Homo sapiens) (UniProt P04150); assay: GR-EFC Redistribution (AID 451; calls by dose curve; note: potency is the fitted concentration of half-maximal effect); details: CHO-K1 GR-EFC translocation, beta-gal luminescence, 2 h
Outline: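 CHO-K1 cells expressing nuclear EA and GR-ED fragments of b-gal; compounds titrated up to 46 uM final, 2 h at 37 C. GR nuclear translocation read as complemented b-gal luminescence after 1 h RT detection.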

[17] = target: 3',5'-cyclic-AMP phosphodiesterase 4B (Homo sapiens) (UniProt Q07343); assay: qHTS Assay for Inhibitors of PDE-IV (AID 607; active = well fitted activation curve with a large enough effect in the main read-out, with a control signal flat, not every such curve was filed as active; note: % of control where 0% means no effect); details: HEK293 ACTOne CNG channel cells, membrane potential fluorescence; series mostly up to 22.9 µM
Outline: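 The readout is membrane depolarisation from a cAMP-sensing CNG channel, detected with a potential dye at ex 535/em 590. Cells were HEK293-derived (endogenous PDE-IV) at 1000 cells/well, titrated up to 22.9 uM final.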

[18] = Stat Signaling Pathway (AID 446; active = well fitted curve in either direction with a large enough effect, not every such curve was filed as active;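 note: ME-180 cervical cancer cells given 40 pM IL-6 alongside compound; SIE-controlled beta-lactamase reporter measured as 460/530 nm FRET emission ratio; % is set by controls: 0 for no effect and ±100 for the full control effect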); details: ME-180 SIE beta-lactamase reporter, IL-6 stimulated, 5 h
Outline: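 Screening format detects activators and inhibitors alike: ME-180 SIE-bla cells stimulated at 40 pM IL-6 for 5 hrs with compound, then dual-emission beta-lactamase read at 405 nm excitation.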

[19] = target: Mitogen-activated protein kinase 10 (Mus musculus) (UniProt Q61831); assay: JNK3 AlphaScreen Assay (AID 530; active = well fitted curve in either direction with a large enough effect, not every such curve was filed as active;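 note: kinase came from lysate of stimulated human HepG2 cells; signal reports phosphorylation of biotinylated GST-cJun 1-79 at Ser73 with 10 µM ATP; % is set by controls: 0 for no effect and ±100 for the full control effect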); details: JNK3 lysate, c-Jun phosphorylation; series mostly up to 25.6 µM
Outline: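 qHTS format: compounds tested as titrations against IL-1beta/TNF-alpha-activated HepG2 lysate JNK3 with biotin-GST-cJun substrate and 10 uM ATP at room temperature. Loss of anti-phospho-cJun AlphaScreen signal indicates inhibition.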

[20] = Cell Viability - Renal Proximal Tubule (AID 545); details: renal proximal tubule cells viability, primary cells of rat origin; activity change, negative = cytotoxicity: at 91.7 µM (top of the series);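 note: cells exposed to compound for 40 hours; nearly all actives have a fitted effect of over 40% in size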; note: potency is the fitted concentration of half-maximal effect
Outline: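 Primary rat renal proximal tubule cells (1000/well) were treated with compounds for 40 hr at 37 °C in complete medium. Intracellular ATP was measured by CellTiter-Glo luminescence, and AC50 values came from Hill-equation fits of concentration-response data.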

3',5'-cyclic-AMP phosphodiesterase 4B (Homo sapiens), sequence (Q07343 whole entry, looked up): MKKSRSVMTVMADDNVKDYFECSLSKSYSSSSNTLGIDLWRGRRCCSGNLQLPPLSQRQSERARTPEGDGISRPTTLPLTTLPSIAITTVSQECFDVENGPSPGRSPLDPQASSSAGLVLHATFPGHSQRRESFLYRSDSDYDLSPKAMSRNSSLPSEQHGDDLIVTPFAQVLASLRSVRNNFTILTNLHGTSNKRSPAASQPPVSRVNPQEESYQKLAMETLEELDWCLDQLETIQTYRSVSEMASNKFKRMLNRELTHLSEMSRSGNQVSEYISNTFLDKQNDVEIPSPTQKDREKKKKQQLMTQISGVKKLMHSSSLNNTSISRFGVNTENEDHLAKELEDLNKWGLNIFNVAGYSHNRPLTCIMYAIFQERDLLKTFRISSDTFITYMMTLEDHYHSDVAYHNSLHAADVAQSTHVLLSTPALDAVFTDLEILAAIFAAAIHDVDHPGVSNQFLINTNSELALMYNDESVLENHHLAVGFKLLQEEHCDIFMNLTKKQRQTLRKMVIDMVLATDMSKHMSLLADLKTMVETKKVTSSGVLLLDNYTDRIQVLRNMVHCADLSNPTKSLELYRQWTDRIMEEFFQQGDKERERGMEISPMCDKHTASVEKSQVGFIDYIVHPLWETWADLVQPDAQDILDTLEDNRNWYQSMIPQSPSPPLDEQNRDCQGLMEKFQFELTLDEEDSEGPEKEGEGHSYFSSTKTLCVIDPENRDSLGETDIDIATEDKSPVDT
Glucocorticoid receptor (Homo sapiens), sequence (P04150 whole entry, looked up, the tested form may be a part): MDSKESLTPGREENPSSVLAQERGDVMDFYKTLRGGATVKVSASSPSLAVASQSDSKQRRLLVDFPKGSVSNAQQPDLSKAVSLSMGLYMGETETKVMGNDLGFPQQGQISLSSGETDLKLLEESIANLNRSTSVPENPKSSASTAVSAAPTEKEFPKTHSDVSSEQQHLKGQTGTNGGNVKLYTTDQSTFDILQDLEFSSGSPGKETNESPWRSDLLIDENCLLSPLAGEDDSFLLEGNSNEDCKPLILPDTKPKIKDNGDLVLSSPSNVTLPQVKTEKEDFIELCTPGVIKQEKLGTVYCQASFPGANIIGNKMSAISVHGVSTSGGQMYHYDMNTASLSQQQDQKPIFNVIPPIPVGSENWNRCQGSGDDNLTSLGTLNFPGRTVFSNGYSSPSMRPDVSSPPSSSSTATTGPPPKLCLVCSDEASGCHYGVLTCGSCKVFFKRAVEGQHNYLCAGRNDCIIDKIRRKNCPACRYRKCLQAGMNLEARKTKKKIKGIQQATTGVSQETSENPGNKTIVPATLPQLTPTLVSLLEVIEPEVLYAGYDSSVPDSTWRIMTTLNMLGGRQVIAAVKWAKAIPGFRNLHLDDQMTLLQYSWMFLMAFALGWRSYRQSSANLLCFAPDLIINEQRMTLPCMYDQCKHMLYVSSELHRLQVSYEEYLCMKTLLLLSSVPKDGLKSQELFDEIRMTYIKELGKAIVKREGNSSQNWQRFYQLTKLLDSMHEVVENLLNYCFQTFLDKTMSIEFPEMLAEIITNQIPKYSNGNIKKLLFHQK

COC1=CC(=O)C[C@@H](C)[C@]12Oc1c(Cl)c(OC)cc(OC)c1C2=O
inactive: Potency [1] | Potency [2] | Potency [3] | activity change, negative = cytotoxicity [6] -20.5% | Potency [7] | Potency [8] | outcome [9] | outcome [10] | Potency [11] | outcome [12] | Potency [13] | Potency [14]
active: Potency [4] 25.1 µM | Potency [5] 25.1 µM

Oc1ccc(Cl)cc1Sc1cc(Cl)ccc1O
active: Potency [1] 31.6 µM | Potency [2] 31.6 µM | Potency [3] 31.6 µM | Potency [4] 39.8 µM
inactive: Potency [15] > 46 µM | Potency [16] > 9.22 µM | outcome [17] | Potency [7] | outcome [9] | outcome [10] | Potency [11] | outcome [12] | Potency [13] | Potency [14]

CC(O)(P(=O)(O)O)P(=O)(O)O
inactive: activity, negative = inhibition ([18]; at 17.2 µM (top of the series)) 3.57% | outcome [19] | outcome [17]

CCN(CCCc1ccccc1)CCCc1ccccc1
inactive: activity, negative = inhibition ([18]; at 17.2 µM (top of the series)) 13.6% and 2.48% | outcome [19]

O=C(COc1ccc(Cl)cc1)N1CCN(Cc2ccc3c(c2)OCO3)CC1
inactive: activity, negative = inhibition ([18]; at 17.2 µM (top of the series)) 1.26% | outcome [19] | outcome [17]

CC/C(=C(/CC)c1ccc(O)cc1)c1ccc(O)cc1
inactive: activity change, negative = cytotoxicity [6] -3% | Potency [7] | Potency [8] | outcome [9] | outcome [10] | Potency [11] | outcome [12] | Potency [13] | Potency [14]
active: activity change, negative = cytotoxicity [1] -83.5% | Potency [5] 31.6 µM

O=C(O)CCCCC(=O)O
inactive: outcome [19] | Potency [1] | Potency [2] | Potency [3] | Potency [4] | Potency [5] | activity change, negative = cytotoxicity [20] 1.76% | activity change, negative = cytotoxicity [6] 3.41% | Potency [7] | Potency [8] | outcome [9] | outcome [10] | Potency [11] | outcome [12] | Potency [13] | Potency [14]

CN1[C@@H]2CC[C@H]1CC(OC(=O)c1c[nH]c3ccccc13)C2 (some centres undefined)
inactive: activity, negative = inhibition ([18]; at 38 µM (top of the series)) -14.5% | outcome [17]

Oc1c(I)cc(Cl)c2cccnc12
inactive: Potency [15] > 20.6 µM | Potency [16] > 20.6 µM | Potency [7] | outcome [9] | outcome [10] | Potency [11] | outcome [12] | Potency [13] | Potency [14]
active: Potency [1] 31.6 µM | Potency [2] 5.01 µM | Potency [3] 31.6 µM | Potency [4] 50.1 µM | viability change, negative = cytotoxic [5] -84.2%

CC(=O)Oc1ccc(C(c2ccc(OC(C)=O)cc2)c2ccccn2)cc1
inactive: Potency [1] | Potency [2] | Potency [3] | Potency [4] | Potency [5] | activity change, negative = cytotoxicity [20] -2.53% | activity change, negative = cytotoxicity [6] -3.78% | Potency [7] | Potency [8] | outcome [9] | outcome [10] | Potency [11] | outcome [12] | Potency [13] | Potency [14]

O=C1OC(c2ccc(O)cc2)(c2ccc(O)cc2)c2ccccc21
inactive: activity, negative = inhibition ([18]; at 17.2 µM (top of the series)) -16.8% | outcome [19] | Potency [1] | Potency [2] | Potency [4] | activity change, negative = cytotoxicity [6] -12.7% | Potency [7] | Potency [8] | outcome [9] | outcome [10] | Potency [11] | outcome [12] | Potency [13] | Potency [14]

COc1cccc2c1C(=O)c1c(O)c3c(c(O)c1C2=O)C[C@@](O)(C(=O)CO)C[C@@H]3O[C@H]1C[C@H](N)[C@H](O)[C@H](C)O1
inactive: Potency [15] > 20.6 µM | outcome [9] | outcome [10] | Potency [11] | outcome [12]
active: Potency [1] 0.398 µM | Potency [2] 0.0794 µM | Potency [4] 25.1 µM | Potency [5] 0.0126 µM | Potency [20] 15.8 µM | Potency [8] 0.02 µM | Potency [13] 0.251 µM | Potency [14] 31.6 µM

CC(O)C(=O)O (centres undefined)
inactive: outcome [19] | Potency [1] | Potency [2] | Potency [3] | Potency [4] | Potency [5] | activity change, negative = cytotoxicity [20] -2.48% | activity change, negative = cytotoxicity [6] -3.83% | Potency [7] | Potency [8] | outcome [9] | outcome [10] | Potency [11] | outcome [12] | Potency [13] | Potency [14]

CCCCOc1ccc(OCCCN2CCOCC2)cc1
inactive: activity, negative = inhibition ([18]; at 17.2 µM (top of the series)) -0.87% and 12.1% | outcome [17]
